{"source": "PubChem BioAssay (NCATS)", "note": "Inconclusive results are not listed. Unmarked numbers belong to inactive results. The call rests on the fitted dose curve; in most records, active means well fitted cell-killing curve with a large enough effect; inconclusive means small, poorly fitted or top-dose-only effect, or effect the other way; inactive means flat fitted curve, though single readings scatter. On the % scale 0 is the no-effect control and ±100 the full control effect."}
{"system": "Es-2", "experiment": "Primary qHTS to identify gynecologic anti-cancer compounds using libraries of approved drugs and bioactive compounds (AID 1345084); further: nearly all actives have a fitted effect of over 55% in size", "conditions": "Gynecologic cancer cell panel viability, ATPlite luminescence, 48 h; series mostly up to 57.5 µM; activity change, negative = cytotoxicity: at the top concentration", "procedure,_shortened": "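48 h compound exposure at 37 C, 5% CO2; five-point qHTS. ATPlite luminescence readout of cell ATP.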"}
{"smiles": "C[C@@H]1C/C=C/C=C\\C=C\\C=C\\[C@H](O[C@@H]2O[C@H](C)[C@@H](O)[C@H](N)[C@@H]2O)C[C@@H]2O[C@](O)(C[C@@H](O)C[C@H]3O[C@@H]3/C=C/C(=O)O1)C[C@H](O)[C@H]2C(=O)O", "activity change, negative = cytotoxicity": "-1.95% [at 25.3 µM]"}
{"smiles": "COC(=O)C[C@@H]1C(C(=O)O)=CO[C@@H](O[C@@H]2O[C@H](CO)[C@@H](O)[C@H](O)[C@H]2O)/C1=C\\COC(=O)/C=C\\c1ccccc1", "activity change, negative = cytotoxicity": "-0.106% [at 25.3 µM]"}
{"smiles": "CC1CCC2C(C(=O)O)=CC3C(O)C(C)(C)CC123", "note": "(configuration not stated)", "activity change, negative = cytotoxicity": "4.57%"}
{"smiles": "CC(C)(O)/C=C1/C(=O)C(C)(C)C(=O)C(C)(C)C1(O)O[C@@H]1O[C@H](COC(=O)c2cc(O)c(O)c(O)c2)[C@@H](O)[C@H](O)[C@H]1O", "note": "(some centres not stated)", "activity change, negative = cytotoxicity": "-4.26% [at 25.3 µM]"}
{"smiles": "Cc1cc(O)c(C(C)C)cc1O[C@@H]1O[C@H](CO)[C@@H](O)[C@H](O)[C@H]1O", "activity change, negative = cytotoxicity": "0.389% [at 38.5 µM]"}
{"smiles": "O=C1CC(c2ccc([N+](=O)[O-])cc2)=NN1c1ccccc1", "activity change, negative = cytotoxicity": "-1.31%"}
{"smiles": "C=C1[C@H]2[C@H](O[C@@H]3O[C@H](COC(=O)/C=C/c4cc(OC)c(O)c(OC)c4)[C@@H](O)[C@H](O)[C@H]3O)OC=C(C(=O)O)[C@H]2C[C@@H]1O", "activity change, negative = cytotoxicity": "8.42% [at 25.3 µM]"}
{"smiles": "C/C=C(\\C)C(=O)OC[C@H]1O[C@H](O[C@H]2O[C@H](CO)[C@@H](OC(=O)/C(C)=C/C)[C@H](O)[C@H]2O[C@@H]2O[C@H](CO)[C@@H](O)[C@H](O)[C@H]2O)[C@H](O[C@@H]2O[C@H](CO)[C@@H](O)[C@H](O)[C@H]2O)[C@@H](O)[C@@H]1O", "activity change, negative = cytotoxicity": "10.5% [at 11.6 µM]"}
{"smiles": "CN1CC[C@@H](NC(=O)Nc2ccc(C#N)cc2)C[C@@H]1c1nc2ccccc2[nH]1", "activity change, negative = cytotoxicity": "-9.57%"}
{"smiles": "O=C(O)c1cc(O[C@@H]2O[C@H](CO[C@@H]3OC[C@@H](O)[C@H](O)[C@H]3O)[C@@H](O)[C@H](O)[C@H]2O)c2ccccc2c1O", "activity change, negative = cytotoxicity": "-4.15% [at 25.3 µM]"}
{"smiles": "O=c1ccn(C2OC(CO)C(O)C2O)c(=O)[nH]1", "note": "(configuration not stated)", "activity change, negative = cytotoxicity": "6.04%"}
{"smiles": "Clc1ccc(CN[C@H]2CCN(c3ncc(Br)cn3)C2)c(Cl)c1", "activity change, negative = cytotoxicity": "15%"}
{"smiles": "C=C1C(=O)OC2/C=C(\\C)CC/C=C(\\C(=O)O)CC/C=C(\\C)CCC12", "note": "(configuration not stated)", "activity change, negative = cytotoxicity": "-0.0605% [at 38.5 µM]"}
{"smiles": "C=CC1(C)C=C2C(=O)CC3C(C)(C)CCCC3(C(=O)O)C2(O)CC1", "note": "(configuration not stated)", "activity change, negative = cytotoxicity": "5.88% [at 38.5 µM]"}
{"smiles": "COc1c(C)c2c(c(O)c1C/C=C(\\C)CC/C=C(\\C)CCC(=O)O)C(=O)OC2", "activity change, negative = cytotoxicity": "7.67% [at 38.5 µM]"}
{"smiles": "CNC(=O)COC(=O)NCCC1CCN(c2cccc(C)n2)CC1", "activity change, negative = cytotoxicity": "4.45%"}
{"smiles": "Cc1nn(C)c(COc2ccc(N3CCN(S(=O)(=O)N(C)C)CC3)cc2)c1-c1cccc2c(CCCOc3cccc4ccccc34)c(C(=O)O)n(CCN3CCOCC3)c12", "activity change, negative = cytotoxicity": "7.81%"}
{"smiles": "CCCCS(=O)(=O)Nc1ncnc(OCCOc2ncc(Br)cn2)c1-c1ccc(Br)cc1", "activity change, negative = cytotoxicity": "1.17%"}
{"smiles": "C[C@H]1C[C@H]2[C@@H]3CCC4=CC(=O)C=C[C@]4(C)[C@@]3(F)[C@@H](O)C[C@]2(C)[C@@]1(O)C(=O)COP(=O)(O)O", "activity change, negative = cytotoxicity": "9.73%"}
{"smiles": "CC(C)(O)c1ccc2c(c1)C(O)CC1C(C)(C(=O)O)CCCC21C", "note": "(configuration not stated)", "activity change, negative = cytotoxicity": "0.695% [at 38.5 µM]"}
{"smiles": "COc1cc(CCc2ccccc2)c(C(=O)O)c2c1CC(C(C)(C)O)O2", "note": "(configuration not stated)", "activity change, negative = cytotoxicity": "-0.954% [at 38.5 µM]"}
{"smiles": "CCCCCCc1cccc(NC(=O)[C@H](N)CCP(=O)(O)O)c1", "activity change, negative = cytotoxicity": "1.07% [at 11.6 µM]"}
{"smiles": "CC(C)CC(=O)n1cc(C(N)=O)c(=O)cc1C(O)c1ccccc1", "note": "(configuration not stated)", "activity change, negative = cytotoxicity": "-2.29% [at 38.5 µM]"}
{"smiles": "CC(C)C(C#N)O[C@@H]1O[C@H](CO[C@@H]2OC[C@](O)(CO)[C@H]2O)[C@@H](O)[C@H](O)[C@H]1O", "note": "(some centres not stated)", "activity change, negative = cytotoxicity": "-2.82% [at 38.5 µM]"}
{"smiles": "COc1ccc(/C=C/C(=O)O[C@H]2[C@@H]3C=CO[C@@H](O[C@@H]4O[C@H](CO)[C@@H](O)[C@H](O)[C@H]4O)[C@@H]3[C@@]3(CO)O[C@@H]23)cc1O", "activity change, negative = cytotoxicity": "7.23% [at 25.3 µM]"}
{"smiles": "C=C1CC23CC1(O)CCC2C1=CC2OC(=O)C(C)(C2O)C1C3C(=O)O", "note": "(configuration not stated)", "activity change, negative = cytotoxicity": "1.91% [at 38.5 µM]"}
{"smiles": "COc1cc(/C=C/C(=O)OC[C@H]2O[C@H](O[C@]3(CO)O[C@H](CO)[C@@H](O)[C@@H]3O)[C@H](O)[C@@H](O)[C@@H]2O)cc(OC)c1O", "activity change, negative = cytotoxicity": "4.63% [at 25.3 µM]"}
{"smiles": "C(#Cc1cccc(CN2CCOCC2)c1)CCN1CCCCC1", "activity change, negative = cytotoxicity": "0.356%"}
{"smiles": "COc1cc(C)c(C(=O)O[C@H]2[C@@H](O)[C@H](n3ccc(=O)[nH]c3=O)O[C@@H]2CO)c(OC)c1", "activity change, negative = cytotoxicity": "3.01% [at 25.3 µM]"}
{"smiles": "C[C@@]12C[C@]3(O)O[C@H](O1)[C@]1(COC(=O)c4ccccc4)[C@H]3C[C@@]12O[C@@H]1O[C@H](COC(=O)c2ccccc2)[C@@H](O)[C@H](O)[C@H]1O", "activity change, negative = cytotoxicity": "-5.5% [at 25.3 µM]"}
{"smiles": "C[C@@H]1O[C@@H](O[C@H]2[C@H](O)[C@@H](C(=O)O)O[C@@H](O[C@H]3CC[C@@]4(C)C(CC[C@]5(C)C4CC=C4C6CC(C)(C)CC[C@]6(C(=O)O)CC[C@]45C)C3(C)C)[C@@H]2O[C@@H]2O[C@H](CO)[C@@H](O)[C@H](O)[C@H]2O)[C@H](O)[C@H](O)[C@H]1O", "note": "(some centres not stated)", "activity change, negative = cytotoxicity": "0.67% [at 11.6 µM]"}
{"smiles": "CC(=O)N1CCN(NC(=O)c2ccc(F)cc2)CC1", "activity change, negative = cytotoxicity": "5.87%"}
